Screens from PubChem.
HepG2 viability = HepG2 cytotoxicity, counter-screen for TGF-b inhibitors; HepG2 CAGA-GFP viability, ATP luminescence, 18 h; Potency, µM (series often up to 46.1 µM), for the others: top-dose activity change, negative = cytotoxicity, usual class: cytotoxic; 410,000 tested, 0.76% active; note: potency is the fitted concentration of half-maximal effect
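CellTiter-Glo luminescence gave cytotoxicity after 18 hours at 37 degrees C. The cells were HepG2 CAGA-GFP in 1% FBS DMEM, stimulated with 500 pg/mL TGF-beta after compound addition. %Activity was normalised to no-cell wells (complete cell-killing) and DMSO (no toxicity), and curves were fitted and classified.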
TDP1 cell CPT = DT40-hTDP1 cell growth loss with CPT; AID 686979; Potency, µM (titrated, usually from 46.2 µM), inactives show at the highest dose activity change, negative = growth inhibition, actives largely listed as inhibitors; 420,000 tested, 12% active; chicken DT40 Tdp1-/-;hTDP1 cells + 20 nM CPT, ATP luminescence, 48 h; note: potency is the fitted concentration of half-maximal effect; % is set by controls: 0 for no effect and ±100 for the full control effect; nearly all actives have a fitted effect of over 55% in size
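Chicken DT40 Tdp1-/- cells complemented with human TDP1, 400 cells/well, exposed to compounds plus 20 nM camptothecin for at least 48 h at 37 C; viability read as ATP content by CellTiter-Glo luminescence.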
IL-1B inflam inh = inhibitors of inflammasome signaling (IL-1 beta secretion); activity change, % at 57.5 µM; 360,000 tested, 4.7% active; THP-1 LPS/ATP IL-1B secretion, AlphaLISA, 16 h; hits give low values; in the data active = activity change below about -50%; inconclusive = mostly about -30% to -49%; note: % is set by controls: 0 for no effect and ±100 for the full control effect
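Secreted IL-1B measured by AlphaLISA bead assay after 16 h compound exposure of THP-1 cells; compounds (final up to 57.5 uM) added 1 h before LPS (250 ng/mL) and ATP (1.25 mM) stimulation; lower signal means less secretion.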
TDP1 block = inhibitors of human tyrosyl-DNA phosphodiesterase TDP1. 350,000 tested, 0.28% active. Potency, µM (doses to about 130 µM), without a hit: at the top dose activity change, negative = inhibition, most hits filed as inhibitors. recombinant TDP1, AlphaScreen DNA substrate cleavage. Q9NUW8; note: potency is the fitted concentration of half-maximal effect; % is set by controls: 0 for no effect and ±100 for the full control effect; nearly all actives have a fitted effect of over 40% in size
Target sequence (Q9NUW8 whole entry, looked up): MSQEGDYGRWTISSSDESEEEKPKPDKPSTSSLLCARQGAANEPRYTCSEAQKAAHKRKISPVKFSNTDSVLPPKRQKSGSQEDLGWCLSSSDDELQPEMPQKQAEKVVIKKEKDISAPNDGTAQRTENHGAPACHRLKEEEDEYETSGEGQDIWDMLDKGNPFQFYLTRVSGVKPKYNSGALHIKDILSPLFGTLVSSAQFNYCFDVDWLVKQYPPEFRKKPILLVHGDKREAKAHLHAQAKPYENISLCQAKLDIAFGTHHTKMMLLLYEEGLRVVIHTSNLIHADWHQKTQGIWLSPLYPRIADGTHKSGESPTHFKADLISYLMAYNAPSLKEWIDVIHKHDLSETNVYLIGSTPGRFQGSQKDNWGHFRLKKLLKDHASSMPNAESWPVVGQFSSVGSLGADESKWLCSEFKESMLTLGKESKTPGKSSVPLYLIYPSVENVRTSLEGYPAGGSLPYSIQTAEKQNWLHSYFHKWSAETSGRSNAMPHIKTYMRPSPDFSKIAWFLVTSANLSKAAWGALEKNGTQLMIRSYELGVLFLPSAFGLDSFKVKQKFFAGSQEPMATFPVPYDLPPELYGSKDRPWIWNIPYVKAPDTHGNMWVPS
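E. coli-derived human Tdp1, 1 nM final. Cpd preinc 15 min RT; substrate 15 nM final, 5 min RT; AS bead mix 10 ug/ml final, 10 min RT. Signal loss = tyrosine-FITC cleavage. No-enzyme wells = max signal.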
TDP1 cell noCPT = qHTS for Inhibitors of human tyrosyl-DNA phosphodiesterase 1 (TDP1): qHTS in cells in absence of CPT; DT40 Tdp1-/- hTDP1 cells, no CPT, ATP luminescence, 48 h; Potency, µM (titrated, usually from 46.2 µM), for inactives: at the highest dose activity change, negative = growth inhibition, usual class: inhibitors; 420,000 tested, 15% active; note: potency is the fitted concentration of half-maximal effect; % is set by controls: 0 for no effect and ±100 for the full control effect; nearly all actives have a fitted effect of over 55% in size
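Compound effects on proliferation are scored in DT40 Tdp1-/-;hTDP1 cells in the absence of CPT. ATP levels (CellTiter-Glo luminescence) are recorded after a ≥48 hr, 37 °C incubation.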
TGFb SMAD3 inh = inhibitors of TGF-b signaling. HepG2 CAGA-GFP TGF-b/SMAD3 reporter, GFP fluorescence, 18 h; TGF-beta stimulated, 500 pg/mL final. Potency, µM (top dose mostly 46.1 µM), inactives show at the top dose activity, negative = inhibition, hits mostly inhibitors. 410,000 tested, 1.2% active; note: potency is the fitted concentration of half-maximal effect; % is set by controls: 0 for no effect and ±100 for the full control effect; nearly all actives have a fitted effect of over 65% in size
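HEPG2 CAGA-GFP cells (1000/well, DMEM with 1% FBS) were pre-incubated 2 h at 37 degrees C, given compound by pin tool, then stimulated with TGF-beta at 500 pg/mL final for 18 h before per-cell GFP fluorescence imaging.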
Active calls of the source: *; ? = inconclusive; . = no result shown; ! = not active in a repeat. A selection: hits, their analogues and other compounds. The true share with any hit is near 18%. Unless noted, calls come from the whole dose curve; as a rule, active = well fitted curve in the direction sought with a large enough effect; inconclusive = small, poorly fitted or top-dose-only effect, or another doubt; inactive = no such curve, though single readings can be large; an effect the other way counts as inactive or inconclusive.

SMILES	HepG2 viability	TDP1 cell CPT	IL-1B inflam inh	TDP1 block	TDP1 cell noCPT	TGFb SMAD3 inh
COc1cccc(NC(=O)CN2C(=O)NC3(CCc4ccccc43)C2=O)c1 (stereo not drawn)	0%	-13%	10	2%	24%	1%
COc1cc([N+](=O)[O-])ccc1NC(=O)CC1SC(=Nc2ccc(F)cc2)N(CCC2=CCCCC2)C1=O (stereo not drawn)	-20%	16µM*	-4	5%	15µM*	?
C[C@@H]1CN([C@@H](C)CO)C(=O)Cc2cc(NC(=O)Nc3ccc(F)cc3)ccc2O[C@@H]1CN(C)Cc1ccc(Cl)c(Cl)c1	16µM*	?	-54*	4%	15µM*	?
COc1ccc(/C=C/C(=O)Nc2cccc(S(=O)(=O)N3CCCC3)c2)cc1OC	-14%	?	-27	8%	21µM*	-16%
COCCNC(=O)c1cnn(-c2cccc(C)c2)c1-n1cccc1	-7%	?	.	0%	?	-23%
O=C(NCc1ccc(F)cc1)c1ccc2c(c1)nnn2C1CCCC1	-24%	?	.	5%	?	?
Cc1ccc(-n2c3c(cc(-c4nc(-c5ccc(Cl)cc5)cs4)c2=O)C(=O)CC(C)(C)C3)cc1C	-26%	1%	.	8%	-6%	0%
CC1=C(C(=O)N2CCOCC2)CC(CC(=O)NCc2cccs2)C(=O)N1Cc1ccc(C(C)(C)C)cc1 (stereo not drawn)	-39%	15µM*	22	.	?	3%
CC(C)c1cccc2nc3c(c([Si](C)(C)C(C)(C)C)c12)Cn1c-3cccc1=O	.	.	.	1%	.	.
COc1ccc(/C=C/C(=O)NC2=NCCS2)cc1OC	-2%	-29%	-24	2%	?	-1%
CC(C)(C)NC(=O)CCN(/N=C/c1ccccc1)C1=NS(=O)(=O)c2ccccc21	15%	?	34	.	16µM*	0%
CC(C)Cc1nn2c(=O)cc(COC(=O)c3ccccc3NC(=O)c3ccccc3)nc2s1	-7%	-5%	.	6%	6%	3%
CC(=O)c1cccc(Nc2cc(C)nc3c(C)cccc23)c1	-5%	-26%	-75*	0%	?	-1%
CC(=O)Nc1cccc(NC(=O)CSc2ccc(-c3sc(-c4ccccc4)nc3C)nn2)c1	-26%	9.2µM*	.	8%	5.8µM*	?
COC(=O)[C@@H]1C[C@@]2(O)[C@H](O)[C@H](O)[C@H](O)C[C@H]2N1Cc1ccc(-c2ccccc2)cc1	-49%	-29%	-71*	-9%	-8%	?
Cc1cccc(C(=O)OCc2cc(=O)n3nc(C4CC4)sc3n2)c1	-9%	-4%	.	-1%	-8%	0%
CCOC(=O)C1=C(C)N=c2s/c(=C\c3ccc(C(=O)O)cc3)c(=O)n2C1c1ccc(OC)cc1OC (stereo not drawn)	-20%	?	-11	.	?	-1%
Cc1cccc(-c2nnc3n2N=C(c2ccccc2Br)CS3)c1	-32%	21µM*	-3	0%	21µM*	?
N=c1c2ccccc2nc2n1CCCCCCCCCCC2	-37%	5.2µM*	-87*	.	7.3µM*	?
CC(=O)c1c(C)[nH]c(C(=O)OCc2nnc(-c3ccccc3)o2)c1C	-7%	?	25	2%	13µM*	-4%
COC(=O)C[C@H]1C=C[C@H](NC(=O)Nc2ccccc2OC)[C@@H](CO)O1	.	3%	-16	.	-1%	.
CC1CCCC(C)N1CC(O)COc1c(F)cc(Br)cc1F (stereo not drawn)	1%	?	-18	3%	?	4%
O=C(CN1C(=O)NC2(CCCC2)C1=O)Nc1nc2ccccc2[nH]1	7%	12%	-27	1%	-2%	?
Brc1ccc[n+](CCC2CCCCC2)c1	-9%	?	.	.	10µM*	-1%
CCCCC[C@H]1CN(Cc2ccccc2)C(=O)[C@@H]1CC(=O)NCc1ccccc1	14µM*!	11µM*	-51*	.	14µM*	18µM*
